# Results reported in PubChem BioAssay AID493162 (ICCB-Longwood Screening Facility, Harvard Medical School, 2011).
# The whole screen tested about 46,000 compounds, of which about 430 (0.93%) were called active. This is one part of a sample in which actives are shown more often than they occur. Values without a mark were called inactive. Rule as the data show it: active = normalized absorbance mostly below about 85% (no sharp cut-off); inactive = mostly above about 86%.
# System: Vaccinia virus DNA polymerase (E9) processive complex
# Experiment: vaccinia E9 polymerase processive synthesis inhibitors, primary screen, biochemical, absorbance (AID 493162)
# Settings: in vitro processive DNA synthesis, absorbance read-out; active compounds read low; concentration not given here
row,SMILES,normalized absorbance
1,Cc1nc(C)nc(N(Cc2ccccc2)Cc2ccccc2)n1,94.7%
2,CC(c1ccco1)N(C(=O)c1cccnc1Cl)c1ccccn1 (centres undefined),97.4%
3,O=C(O)CSc1ccc(Br)c2cccc(Cl)c12,81.7%
4,CC(C)N(C(=O)CSc1ncn[nH]1)c1ccccc1,95.7%
5,CN1CCN(c2nc(NCC3CCCO3)c3ccccc3n2)CC1 (centres undefined),98.7%
6,NNc1cccc(Cl)n1,78.5% (active)
7,CC(C)(C)c1cn2c3ccccc3nc2n1CCCO,96.5%
8,COc1ccc(-c2cc(-c3ccccc3)nc(SCC(N)=NC#N)c2C#N)cc1,100%
9,CCN1CCN(CCNC(=O)c2ccc3c(c2)NC(=O)/C(=C\c2cccc(Cl)c2)S3)CC1,79.8%
10,CSc1ncc(Cl)c(C(=O)N2CCN(c3cccc(Cl)c3)CC2)n1,95.5%
11,CCOc1cccc(NC(=O)c2cc(=O)c3ccccc3o2)c1,100%
12,O=C(O)c1ccc(NC(=O)C23CC4CC(CC(C4)C2)C3)cc1,95.6%
13,COc1ccc(Cl)cc1-n1c(SCc2cccc(Cl)c2)nnc1-c1cc2occc2n1C,108%
14,O=C(NCCCN1CCCC1)c1cc(-c2ccncc2)nc2ccccc12,86.5%
15,O=C(O)CSc1ccc2ccccc2c1Br,85.4% (active)
16,Cc1ccc(N2NC(=O)/C(=C/C=C/c3ccco3)C2=O)cc1C,99.9%
17,C=CCSc1nc2ccccc2[nH]1,89.7% (active)
18,CCOC(=O)c1cc2ccccc2nc1C,99.8%
19,O=c1[nH]c(-c2ccc(F)cc2)nc2ccccc12,102%
20,CC(=O)Nc1ccc2c(c1)CN(C1CCCCC1)CO2,89%
21,COCCn1cc(C(=O)NC2CCCCCC2)c2c3ccccc3n(C)c2c1=O,102%
22,COc1ccc(C2C(C#N)=C(N)OC(C)=C2C(=O)OCc2ccccc2)cc1 (centres undefined),102%
23,Nc1ncnc2c1ncn2CCNCc1ccccc1,103%

row,SMILES,normalized absorbance
1,CCOC(=O)c1c(NC(=O)C(C)Sc2ncccn2)sc2c1CCC2 (centres undefined),91.9%
2,O=C(CCNS(=O)(=O)c1ccc2[nH]c(=O)ccc2c1)NC1CCCC1,103%
3,O=C(O)c1ccccc1-c1ccccc1C(=O)Nc1nccs1,70.1%
4,COc1ccc(-c2nnn(-c3cccc(C(F)(F)F)c3)c2N)cc1OC,112%
5,Fc1ccccc1Cn1cnc2ccccc21,100%
6,COC(=O)CN1C(=O)c2cccnc2Oc2ccc(C)cc21,92%
7,O=S(=O)(c1cccc2cccnc12)N1CCN(c2cccc(Cl)c2)CC1,101%
8,CC(C)(C)S(=O)(=O)c1cccs1,90.5%
9,O=C(N/C(=C/c1ccccc1)P(=O)(O)c1ccccc1)c1ccccc1,98.3%
10,CC(=Nc1ccc(N(C)C)cc1)C1=C(O)c2ccccc2C1=O,103%
11,O=C(c1ccc(Cl)cc1Cl)n1c(=O)oc2cc(S(=O)(=O)N3CCCCC3)ccc21,101%
12,O=C(OCC(=O)N1CCCC1)c1ccc(Oc2ccccc2)cc1,94.5%
13,Cc1ccc2nc(Nc3ccccc3)cc(C)c2c1,100%
14,O=C(O)CCNC(=O)c1ccc2c(c1)OCCO2,102%
15,CN1CCc2ccccc2C1Cc1ccccc1NS(=O)(=O)c1cccc(C(F)(F)F)c1 (centres undefined),97.1%
16,Cc1ccc2cccc(SCc3ccc(Br)cc3)c2n1,99.8%
17,O=C(O)c1ccc(N=Cc2ccc(OC(=O)c3sc4ccccc4c3Cl)cc2)cc1,100%
18,Cc1ccc2cc(CCNC(=O)CCC3CCCC3)c(=O)[nH]c2c1,101%
19,Cc1nc2ccc(S(=O)(=O)NC(CC(C)C)C(=O)NC3CCCCCC3)cc2s1 (centres undefined),103%
20,CC(=O)Nc1ccc(N2C(=O)C=CC2=O)cc1,124%
21,O=C(O)CCc1nnc2ccc(N3CCCC3)nn12,103%
22,O=C1C2CC3CC1CC(C(=O)O)(C3)C2,61.8% (active)
23,CCn1c(=NC(=O)C2CC2)sc2cc(Cl)ccc21,71.3%

row,SMILES,normalized absorbance
1,Cc1cc(C)cc(Oc2coc3c(CN4CCCCCC4)c(O)ccc3c2=O)c1,100%
2,Cc1ccc(-c2nc(C)sc2CC(=O)O)cc1,98.3%
3,O=c1c(/C=N\O)coc2ccc(F)cc12,79.3%
4,CCc1ccccc1N1CC(c2nc3ccccc3[nH]2)CC1=O (centres undefined),90.4%
5,OC1CCN(c2ncc(C(F)(F)F)cc2Cl)CC1,105%
6,c1csc(Nc2nc3cc4c(cc3s2)OCO4)n1,96.8%
7,CCOc1ccc(S(=O)(=O)N2CCC(C)CC2)cc1,99%
8,c1ccc(-c2cc(NCC3CC3)n3cnnc3n2)cc1,98.2%
9,COC(=O)c1coc(-c2ccccc2)n1,102%
10,CC(C)NC(=O)CN1C(=O)c2cccnc2Oc2ccccc21,102%
11,Cc1scc(-c2ccccc2)[n+]1C,97%
12,O=S(=O)(Cc1ccc(Cl)cc1)N1CCc2ccccc2C1,107%
13,CCN(CC)c1ccc(N=C2C(=C(C#N)C#N)c3ccccc3C2=C(C#N)C#N)cc1,99.9%
14,CCS(=O)c1nc2c(Br)cccc2[nH]1 (centres undefined),94.1%
15,O=C(COC(=O)c1n[nH]c2ccccc12)NC(c1ccccc1)c1ccccc1,98.6%
16,O=c1c2cccc3c2c(nn1CN1CCCCC1)-c1ccccc1-3,76% (active)
17,CCCn1c[n+](CC(=O)C(C)(C)C)c2ccccc21,101%
18,CCOC(=O)c1cnc2c(C)c(C)ccc2c1NCCCN(C)C,39.1% (active)
19,Cc1nc2cc(Cl)ccc2c(=O)n1-c1nc2ccccc2[nH]1,103%
20,Cc1cc(S(=O)(=O)N2CCN(Cc3ccccc3)CC2)c(C)cc1Cl,71.9%
21,O=C(O)CCc1cccnc1,102%
22,COC(CN(C)C(=O)c1cc2c(Cl)nc3ccc(C)cc3c2s1)OC,80.2%
23,CCc1ccc(/C=C2\SC(=S)N(CCCC(=O)Nc3cccnc3)C2=O)cc1,99.7%
